Source: PubChem BioAssay (National Center for Advancing Translational Sciences (NCATS))
Sampled rows, rich in hits. Any-hit rate of the full collection: about 7.1%.
PINK1 modulator = modulators of PINK1 expression; PINK1 immunofluorescence, high-content cytometry, 24 h; Potency, µM (series often up to 76.6 µM), for the others: at the highest dose activation (PINK1 increase), most hits filed as activators; 0.2% of 410,000 active; AID 624263; active = well fitted activation curve with a large enough effect; inconclusive = small, poorly fitted or top-dose-only effect; cell line not stated here; also: potency is read from the fitted curve at half-maximal effect; % of control where 0% means no effect; nearly all actives have a fitted effect of over 65% in size
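Decision-based qHTS: stable cells, 24 h exposure to five compound concentrations, CCCP as control. Fixed cells stained for PINK1 plus nuclear, mitochondrial and cell markers, cytometer read.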
MCF10A rereplic = inducers of DNA re-replication in MCF 10A breast cells; MCF 10A DNA re-replication, Hoechst nuclear intensity, 48 h; 2.9% of 350,000 active; Potency, µM (series often up to 46.1 µM), for inactives: top-dose activity, positive = re-replication, actives largely listed as activators; AID 624296; also: potency is read from the fitted curve at half-maximal effect; % of control where 0% means no effect; nearly all actives have a fitted effect of over 50% in size
ATXN viability = cell viability loss in ATXN counter-screen; S2 cells (HEK-293 line with an ATXN2-luciferase reporter) viability, CellTiter-Fluor protease fluorescence, 24 h; Potency, µM (series often up to 56.7 µM), actives largely listed as cytotoxic; 0.49% of 400,000 active; AID 651635; also: potency is read from the fitted curve at half-maximal effect; nearly all actives have a fitted effect of over 40% in size
ATXN2 expr inh = ATXN2 expression inhibition. Potency, µM (titrated, usually from 57 µM), without a hit: top-dose activity change, negative = inhibition, most hits filed as inhibitors. HEK-293 ATXN2-luciferase reporter, luminescence, 24 h. 0.72% of 360,000 active. AID 1745845; also: potency is read from the fitted curve at half-maximal effect; % is scaled to controls: 0 for no effect and ±100 for the full control effect; nearly all actives have a fitted effect of over 55% in size
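ATXN2-luciferase reporter cells (luciferase flanked by upstream and downstream ATXN2 gene portions) were treated 24 h at 37 °C with compounds at up to 57 uM. SteadyGlo luminescence gave expression; GF-AFC fluorescence gave viability.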
IL-1B inflam inh = blocks inflammasome-driven IL-1 beta release. THP-1 LPS/ATP IL-1B secretion, AlphaLISA, 16 h; stronger effect = lower value. activity change, % at 57.5 µM. 4.7% of 360,000 active; in the data active = activity change below about -50%; inconclusive = mostly about -30% to -49%; also: % is scaled to controls: 0 for no effect and ±100 for the full control effect
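THP-1 cells pretreated 1 hr with compounds (up to 57.5 uM final), then stimulated with LPS (250 ng/mL final) plus ATP (1.25 mM final); secreted IL-1B measured by AlphaLISA after 16 hr, decreased signal indicating inhibition.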
SW480 rereplic = inducers of DNA re-replication in SW480 colon cancer cells; SW480 DNA re-replication, Hoechst DNA content imaging, 48 h; Potency, µM (highest dose often 46.1 µM), for the others: at the top dose re-replication activation, hits mostly activators; 1.8% of 340,000 active; also: potency is read from the fitted curve at half-maximal effect; % of control where 0% means no effect; nearly all actives have a fitted effect of over 55% in size
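Treated cells incubate 48 hr (37 C, 5% CO2), are stained 40 min with Hoechst, and nuclear fluorescence is enumerated; a rise in nuclei with high DNA signal marks re-replication.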
* hit, by the source's call; i = inactive; ? = inconclusive; . = no result given; [ ] = another dose, or the depositor's remark. Unless noted, calls follow the shape of the dose curve; as a rule, active = well fitted curve in the direction sought with a large enough effect; inconclusive = small, poorly fitted or top-dose-only effect, or another doubt; inactive = no such curve, though single readings can be large; an effect the other way counts as inactive or inconclusive.

SMILES	PINK1 modulator	MCF10A rereplic	ATXN viability	ATXN2 expr inh	IL-1B inflam inh	SW480 rereplic
CCN1CCN(CC(=O)Nc2cc(S(=O)(=O)N3CCCCC3)ccc2Cl)CC1	-1%	?	i	-4%	-12	-10%
COc1ccc(CN2CCOc3ccc(CN4CCC(Oc5cccnc5)CC4)cc3C2)c(F)c1	1%	.	i	.	.	.
CCC1CCCCN1CCCNC(=O)c1ccc2c(c1)N(Cc1ccc(F)cc1)C(=O)c1ccccc1S2=O (configuration not stated)	0%	?	?	?	-58*	?
Cc1cccc(OC(=O)Cn2c(C(F)(F)F)nc3ccccc32)c1	1%	-3%	i	-11%	47	-3%
COc1cccc(N(C(=O)CCl)C(C(=O)NCCc2ccccc2)c2cccs2)c1 (configuration not stated)	-6%	16µM*	32µM*	?	?	?
O=C1/C(=C\c2ccc3ccccc3c2)CCCc2ccccc21	18%	5.8µM*	i	18%	6	?
CCCN1CCc2c(sc(NC(=O)CCS(=O)(=O)c3ccccc3)c2C(=O)OC)C1	3%	18µM*	?	-3%	i	?
Cc1ccc(C(=O)Nc2ncc(C)s2)o1	-2%[38.3 µM]	20%	i	1%	-2	-11%
CC(C)(C)CC(C)(C)c1ccc(O)c(CN2CCN(CCC#N)CC2)c1	12%	18µM*	i	-1%	-57*	?
COCCN(CC(=O)Nc1cccc(C)c1C)C(=O)C1(c2ccccc2)CC1	-1%	-1%	?	-4%	-10	0%
CCC1C(c2ccccc2)N(C)C(c2ccccc2)CC1(O)c1ccccc1 (configuration not stated)	0%	?	?	-6%	?	?
Cc1[nH]c(C=C2C(=O)Nc3ccccc32)c(C)c1CCC(=O)O	.	.	.	1.1µM*	.	.
CN(CC(=O)Nc1ccc(F)cc1)C(=O)COC(=O)/C=C/c1ccc(OC(F)F)cc1	0%	-4%	i	2%	-87*	-5%
CN(Cc1ccc(C(F)(F)F)cc1)C(=O)c1ccc(Oc2ccccc2)cc1	18%	16µM*	i	-18%	-20	-2%
Oc1ccc(C[C@H]2CNC(=S)N2CC2CCCN2C[C@H](Cc2ccc(O)cc2)N2C[C@H](Cc3ccc(O)cc3)N(CC3CCCCCC3)C2=S)cc1 (some centres not stated)	0%	10µM*	?	20µM*	?	?
CCOc1ccccc1NC(=O)N1CCC2(CC1)Oc1ccccc1C(=O)N2Cc1ccccc1F	1%	.	.	.	.	.
O=C(NCC1CCC2(CCN(Cc3ccccc3O)CC2)O1)C1CCCO1 (configuration not stated)	2%	.	i	.	.	.
O=C(Cn1nc2ccccc2n1)N/N=C/c1cc(Cl)cc([N+](=O)[O-])c1O	2%	?	i	?	36	12µM*
CCc1ccc(CNC(=O)C2CCCN(c3nn4cc(-c5ccc(F)cc5)nc4s3)C2)cc1 (configuration not stated)	3%	.	.	.	.	.
CSc1ccccc1C(=O)NCC1Cc2cccc(-c3ncccc3C)c2O1 (configuration not stated)	0%	.	i	.	.	.
CCCCCCCC(=O)OCC(=O)[C@@]1(O)CC[C@H]2[C@@H]3CCC4=CC(=O)CC[C@]4(C)[C@H]3[C@@H](O)C[C@@]21C	5%	3%	i	-6%	-53*	-13%
Cn1cc(/C=C/c2cc[n+](C)cc2)c2cc(Cl)ccc21	?	13µM*	i	?	-60*	11µM*
CCCN(C(=O)c1cccs1)c1nnc(-c2ccncc2)s1	-1%	-5%	i	10%	-50*	0%
COc1ccc(CN(C)C(=O)CCl)cc1	8%	?	?	.	-98*	?
COC(=O)c1cc(S(N)(=O)=O)ccc1OC	.	.	i	7%	.	.
Cc1ccc(-c2cn(-c3ccc(OC(F)F)cc3)c3[n+]2CCCCC3)cc1	3%	5%	i	?	-81*	-1%
COc1ccc(Cn2nnnc2CN2CCc3ccccc32)cc1	.	9%	i	-8%	24	23µM*
O=C1CCC/C(=N\NC(=O)c2ccc(COc3ccccc3-c3ccccc3)cc2)C1	2%	9.2µM*	i	-7%	-15	100%
